Screening results (PubChem BioAssay)
An excerpt weighted towards active compounds, which were near 1.4% of everything screened.
ALOX12 inh = blocks human arachidonate 12S-lipoxygenase; purified 12hLO, xylenol orange hydroperoxide absorbance; Potency, µM (highest dose often 108 µM), for inactives: at the top dose activity change, negative = inhibition, actives largely listed as inhibitors; actives 1.1% (n = 580,000); AID 1671190; further: potency means the concentration at half of the fitted maximal effect; on the % scale 0 is the no-effect control and ±100 the full control effect
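Purified human 12hLO (150 nM final) in 25 mM Hepes, 0.01% Triton X-100, pH 7.0 was preincubated 15 min at room temperature with compound. Then 40 uM arachidonic acid was added, 30 min. Hydroperoxide was read by Fe-XO absorbance ratio 573/405 nm.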
Vif-APOBEC3G blk = Vif-A3G binding inhibition | Q9HC16 | HeLa A3G-eYFP + Vif (tagged APOBEC3G with the HIV-1 protein that degrades it), YFP fluorescence, overnight | Potency, µM (highest dose often 46.1 µM), for inactives: at the highest dose activity, negative = active, actives largely listed as inhibitors | actives 0.076% (n = 410,000); further: potency means the concentration at half of the fitted maximal effect; on the % scale 0 is the no-effect control and ±100 the full control effect; nearly all actives have a fitted effect of over 60% in size
Target sequence (Q9HC16 whole entry, looked up): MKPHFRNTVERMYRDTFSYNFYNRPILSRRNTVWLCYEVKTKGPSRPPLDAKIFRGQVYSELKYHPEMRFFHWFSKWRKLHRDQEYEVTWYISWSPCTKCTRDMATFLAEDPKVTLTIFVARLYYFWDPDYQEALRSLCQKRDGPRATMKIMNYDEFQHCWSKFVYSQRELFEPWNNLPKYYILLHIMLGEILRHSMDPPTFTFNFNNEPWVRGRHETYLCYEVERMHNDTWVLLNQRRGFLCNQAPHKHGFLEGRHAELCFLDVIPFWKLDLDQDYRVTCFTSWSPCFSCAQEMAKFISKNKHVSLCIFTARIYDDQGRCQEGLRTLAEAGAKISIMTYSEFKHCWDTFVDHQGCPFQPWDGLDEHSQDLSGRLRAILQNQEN
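Read-out is eYFP fluorescence (Ex 488/Em 500-530) from Vif-expressing HeLa A3G-eYFP cells; more signal means A3G escaped Vif-mediated degradation. Cells plated overnight, compound pinned in, incubated overnight at 37 deg C.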
ASM inhibitor = human S-ASM enzyme inhibition; Potency, µM (doses to about 57.5 µM), for inactives: at the highest dose activity change, negative = inhibition, actives largely listed as inhibitors; AID 504937; P17405; actives 0.006% (n = 340,000); placental ASM, HMU-PC fluorogenic substrate, 60 min; further: potency means the concentration at half of the fitted maximal effect
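Fluorescence read-out (Ex 386 nm, Em 447 nm) after stopping the reaction at pH 10. Enzyme: ASM from human placenta; substrate HMU-PC0, 9 uM final; 60 min, 37 °C. Compound preincubation 10 min, ambient temperature.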
TSG101-PTAP inh = blocks PTAP/TSG101 interaction to inhibit HIV-1 budding. Fluorescence polarization, FITC-PTAP peptide / Tsg101 binding. Potency, µM (highest dose often 115 µM), for inactives: at the top dose activity change, negative = inhibition, most hits filed as inhibitors. Q99816. 340,000 tested, under 10 active; active means well fitted inhibition curve with a large enough effect in the main read-out, with a control signal flat, not every such curve was filed as active; inconclusive means small, poorly fitted or top-dose-only effect, or effect the other way, or a change in a side signal; inactive means no such curve, though single readings can be large or run the other way; further: potency means the concentration at half of the fitted maximal effect; % of control where 0% means no effect
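Compounds were pin-transferred onto Tsg101 binding domain (10 uM final) in HEPES pH 7.5 buffer, then FITC-PTAP peptide was added at 50 nM final. After 20 min at RT, polarization reported peptide displacement across a qHTS concentration series.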
Vif-APOBEC3F blk = inhibitors of Vif-A3F interaction | HeLa A3F-eYFP + Vif (tagged APOBEC3F with the HIV-1 protein that degrades it), YFP fluorescence increase | Potency, µM (titrated, usually from 46.1 µM), inactives show at the top dose activity, negative = active | actives 0.2% (n = 390,000); further: potency means the concentration at half of the fitted maximal effect; % of control where 0% means no effect; nearly all actives have a fitted effect of over 65% in size
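Fluorescence increase (Ex 488/Em 500-530) after overnight compound treatment at 37 deg C flags inhibition of Vif-driven A3F-eYFP loss in stable HeLa A3F-eYFP/Vif cells seeded overnight beforehand.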
pAkt inh = Akt phosphorylation inhibition. Neuro2A IGF-stimulated pAkt S473 HTRF, 20 min; stronger effect = lower value. activity change, % for hits at 50 µM. actives 0.32% (n = 360,000). AID 651550; in the data active means activity change below about -80%; inconclusive means mostly about -51% to -80%; further: on the % scale 0 is the no-effect control and ±100 the full control effect
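Single-point screen (50 µM final compound) in Neuro2A cells stimulated 20 min with 6 nM IGF at 37 deg C. After lysis, Ser473-phosphorylated Akt read by HTRF (ex 330 nm, em 615/665 nm) as the 665/615 ratio.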
Active calls of the source: *; i = inactive; ? = inconclusive; / = no result shown; ! = repeats disagree; [ ] = another dose, or the depositor's remark. Unless noted, the call rests on the fitted dose curve; in most records, active means well fitted curve in the direction sought with a large enough effect; inconclusive means small, poorly fitted or top-dose-only effect, or another doubt; inactive means no such curve, though single readings can be large; an effect the other way counts as inactive or inconclusive.

SMILES	ALOX12 inh	Vif-APOBEC3G blk	ASM inhibitor	TSG101-PTAP inh	Vif-APOBEC3F blk	pAkt inh
CC(=O)c1cccc(-c2ccnc3c2CC(C(=O)NCc2ccco2)O3)c1 (stereo unspecified)	-1%	0.89µM*	/	/	/	i
COc1ccc(OC)c(NC(=O)Cn2ccc3cc(OC)ccc32)c1	35%	/	/	/	/	/
COc1cccc(NC(=O)Cn2c(N3CCc4ccccc4C3)nc(C)cc2=O)c1	28µM*	/	/	/	/	/
Cn1ccc(C(=O)N2CC(CNc3ccccc3)C3(C2)CN(c2ccccc2)C3)n1 (stereo unspecified)	-43%[176 µM]	/	/	/	/	/
CC(OC(=O)/C=C/c1ccccc1)C(N)=O (stereo unspecified)	38%	/	/	/	/	/
O=C(NCCN1CCC(n2c(=O)[nH]c3ccccc32)CC1)c1ccc(Cl)c(Cl)c1	32µM*	/	/	/	/	i
Cc1ccc(-c2[nH]c(=S)[nH]c(=O)c2C#N)cc1	16µM*	-1%	7%	-8%	6%	i
Cc1ccccc1-n1nnnc1SCC(=O)Nc1ccc2nccnc2c1	47%	/	/	/	/	/
COc1cc(OC)c(NC2=NS(=O)(=O)C(c3ccc(C)c(C)c3)=C2C)cc1Cl	-11%	/	/	/	/	/
CCCCn1nc(C(=O)N2CCSCC2)c2ccccc2c1=O	44%	/	/	/	/	/
COc1cccc(C(=O)N2CCN(C(=O)c3cccc(F)c3)CC2)c1	-14%	-8%	-1%	2%	-6%	i
CCC(CC)NC(=O)COC(=O)c1ccc2ccccc2n1	6.3µM*	/	/	/	/	/
Cn1c(CSCc2ccccc2Cl)n[nH]c1=S	?	-2%	5%	-3%	-17%	i
Cc1nc(CN2C(=O)COc3ccc(S(=O)(=O)NC4CCCCCCC4)cc32)no1	9%	/	/	/	/	/
COc1ccccc1NC(=O)CSc1nc2c(c(=O)[nH]1)CN(Cc1ccc3c(c1)OCO3)CC2	4%	/	/	/	/	/
CCCCN(Cc1cc2cc(OC)ccc2[nH]c1=O)C(=O)c1ccco1	?	-4%	31%	-4%	0%	-93%*
Cc1ccc(-c2nc(COc3ccccc3F)co2)cc1	26%	/	/	/	/	/
Nc1c(C(=O)O)sc2nc3c(cc12)CCCC3	?	3%	7%	-1%	2%	i
COc1ccc(NC(=O)c2cccc3c(Br)cccc23)cc1	-15%	-6%	3%	4%	-4%	i
CC1=CCC(C(=O)O)C(C(=O)Nc2nc3ccc(S(C)(=O)=O)cc3s2)C1 (stereo unspecified)	-3%	0%	3%	0%	-9%	-120%*
Cc1ccc(NC(=O)CN(C)C(=O)c2ccc(S(=O)(=O)Nc3ccc(Cl)cc3)cc2)cc1	7.9µM*	/	/	/	/	/
COCCCNC(=O)C[C@H]1C[C@H](C(=O)N2CCOCC2)[C@@]2(CCC3CCCC3)c3[nH]c4cc(-c5ccco5)ccc4c3CCN2C1=O	?	3%	-2%	1%	-14%	i
CNC(=O)NC(=O)COC(=O)c1cc(-c2ccco2)nc2ccccc12	16µM*	/	/	/	/	/
Cc1ccc(C)c(-n2ncc3c(NNC(=O)C4CCCCC4)ncnc32)c1	14%	/	/	/	/	/
FC(F)(F)c1cccc(-n2cccc2/C=N/n2cnnc2)c1	14µM*	-1%	5%	-6%	0%	i
S=C(NCCc1ccccc1)N/N=C/c1c(Cl)cccc1Cl	40µM*	1%	-9%	1%	-10%	i
C=CCNC(=S)NS(=O)(=O)c1cccs1	1.1µM*	1%	5%	-6%	3%	i
C=CCNC(=O)CC1Nc2c3ccccc3nc(=S)n2C1=O (stereo unspecified)	18µM*	1%	48%	-2%	3%	i
O=C(Nc1ccccc1)C(=O)Nc1ccccn1	2%	1%	-3%	-4%	-5%	i
